# High-throughput results deposited in PubChem by National Center for Advancing Translational Sciences (NCATS).
# In the library only some 3.8% were active in any assay of this set; here they are far more common.
# HepG2 viability: qHTS for Inhibitors of TGF-b: Cytotox Counterscreen | HepG2 CAGA-GFP viability, ATP luminescence, 18 h | Potency, µM (highest dose often 46.1 µM), usual class: cytotoxic | hit rate 0.76% among 410,000
#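 CellTiter-Glo luminescence gave cytotoxicity after 18 hours at 37 degrees C. The cells were HepG2 CAGA-GFP in 1% FBS DMEM, stimulated with 500 pg/mL TGF-beta after compound addition. %Activity was normalised to no-cell wells (complete cell-killing) and DMSO (no toxicity), and curves were fitted and classified.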
# HT1080 IDH1KD tx: qHTS for induction of synthetic lethality in tumor cells producing 2HG: qHTS for the HT-1080-IDH1KD cell line. HT-1080 IDH1 knockdown viability, ATP luminescence, 48 h. Potency, µM (doses to about 46.1 µM), actives largely listed as cytotoxic. hit rate 2% among 360,000. AID 686971, 2013
#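 CellTiter-Glo luminescence after 48 h compound exposure at 37 degrees C of IDH1-knockdown HT-1080 cells in 5% FBS RPMI. %Activity scaled between DMSO wells and cell-free media wells, with curves fitted and assigned curve classes.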
# ATXN2 expr inh: Primary qHTS for Inhibitors of ATXN expression. HEK-293 ATXN2-luciferase reporter, luminescence, 24 h. AID 1745845, 2022. Potency, µM (highest dose often 57 µM), hits mostly inhibitors. hit rate 0.72% among 360,000; note: nearly all actives have a fitted effect of over 55% in size
#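 ATXN2-luciferase reporter cells (luciferase flanked by upstream and downstream ATXN2 gene portions) were treated 24 h at 37 °C with compounds at up to 57 uM. SteadyGlo luminescence gave expression; GF-AFC fluorescence gave viability.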
# HT1080NT lethal: qHTS for induction of synthetic lethality in tumor cells producing 2HG: qHTS for the HT-1080-NT fibrosarcoma cell line; hit rate 1.6% among 360,000; Potency, µM (series often up to 46.1 µM), hits mostly cytotoxic; HT-1080-NT fibrosarcoma viability, CellTiter-Glo ATP luminescence, 48 h;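 note: NT is the 2HG producing partner of a matched IDH1 knockdown line; nearly all actives have a fitted effect of over 55% in size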
#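 Viability of the 2HG-overproducing fibrosarcoma line after 48 hours of compound exposure at 37 degrees C was determined by luminescence with CellTiter-Glo, and concentration-effect curves were then fitted and categorized.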
# ATXN viability: Viability Counterscreen for Primary qHTS for Inhibitors of ATXN expression. S2 cells (HEK-293 line with an ATXN2-luciferase reporter) viability, CellTiter-Fluor protease fluorescence, 24 h. Potency, µM (highest dose often 56.7 µM), most hits filed as cytotoxic. hit rate 0.49% among 400,000; note: nearly all actives have a fitted effect of over 40% in size
# TGFb SMAD3 inh: qHTS for Inhibitors of TGF-b | HepG2 CAGA-GFP TGF-b/SMAD3 reporter, GFP fluorescence, 18 h; TGF-beta stimulated, 500 pg/mL final | Potency, µM (highest dose often 46.1 µM), actives largely listed as inhibitors | hit rate 1.2% among 410,000 | AID 588855, 2011; note: nearly all actives have a fitted effect of over 65% in size
#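 Cell-based qHTS in HEPG2 carrying a CAGA-GFP Smad reporter; compounds added before 500 pg/mL final TGF-beta, 18 h incubation at 37 degrees C, GFP fluorescence quantified per cell by imaging cytometry.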
# Hits are given with their value; 0 = inactive; ? = inconclusive; - = no result given; [ ] = dose if it differs, or a comment. Calls come from the whole dose curve; as a rule, active = well fitted curve in the direction sought with a large enough effect; inconclusive = small, poorly fitted or top-dose-only effect, or another doubt; inactive = no such curve, though single readings can be large; an effect the other way counts as inactive or inconclusive.
SMILES,HepG2 viability,HT1080 IDH1KD tx,ATXN2 expr inh,HT1080NT lethal,ATXN viability,TGFb SMAD3 inh
CCCCc1ccc(NC(=O)CSc2nc(=O)n(CCN(C)C)c3c2CCC3)cc1,0,15µM,0,21µM,?,?
CCC1CN(CCNC(=O)c2cc(C)nn2CC)Cc2cc(OC)ccc2O1 (stereo unspecified),-,-,-,-,0,-
COc1cccc(C(=O)Nc2c3c(nn2-c2ccc(C)cc2C)CS(=O)(=O)C3)c1OC,3.16µM,-,0,-,0,0
CC(=O)Oc1ccc2c(c1)CC[C@@H]1[C@@H]2CC[C@]2(C)[C@@H](O)CC[C@@H]12,-,-,0,-,?,-
COc1cc2cc(CN(CCc3cccc(C)c3)C(=S)NCCCN(C)C)c(=O)[nH]c2cc1OC,0,0,0,0,0,?
Cc1cccc(C(=O)Oc2csc(=S)n2C(=O)c2cccc(C)c2)c1,0,4.6µM,0,7.3µM,0,0
Cc1ccc2c(c1)C(c1ccc(F)cc1)N(C(=O)c1ccc(S(=O)(=O)N3CCCCC3)cc1)CC(=O)N2 (stereo unspecified),0,-,0,-,0,0
Cc1ccc(C(=O)CCS(=O)(=O)c2ccc(Br)cc2)cc1,0,0,0,0,0,?
CN(C1=C(N2CCCCC2)C(=O)c2ccccc2C1=O)c1ccccc1,0,?,0,?,?,18µM
CC1(C)Cc2c(sc3ncnc(NNC(=S)NCc4ccccc4)c23)CO1,0,1.8µM,-,?,?,?
Cc1ccc(N(Cc2cc3ccccc3[nH]c2=O)C(=O)c2cccc(Cl)c2)cc1,0,-,0,-,?,0
N#CC1=C(N)NC(SCc2ccc(Br)cc2)=C(C#N)C12CCCCC2,0,0,0,0,?,?
CC1=C(CC/C(C)=N/NC(N)=S)C(C)(C)CCC1,0,8.9µM,?,6.3µM,?,0
COc1ccc(S(=O)(=O)CCC(=O)NCCc2ccc(Cl)cc2)cc1,13µM,0,0,0[9.24 µM],0,?
CCCCNc1c(-c2ccc(OC)c(SC3CCCCC3)c2)nc2ccc(C)cn12,13µM,?,25µM,?,10µM,18µM
COc1ccc(Cl)cc1N(CC(=O)N1CCCC1)S(=O)(=O)c1ccc(C)cc1,0,0,0,0,0,0
O=C(NC(c1ccc(-c2ccccc2)cc1)c1cnccn1)C1CCN(Cc2ccc3c(c2)OCO3)CC1 (stereo unspecified),0,10µM,?,13µM,32µM,?
CCOCCCn1c(=N)c(C(=O)NC2CCCC2)cc2c(=O)n3cc(C)ccc3nc21,0,-,0,-,-,0
O=[N+]([O-])c1ccc(-c2cnc(SC(c3ccccc3)c3ccccc3)[nH]2)cc1,0,21µM,0,23µM,0,?
COc1ccccc1C(NC(=O)C1CCN(CCOc2ccc3ccccc3c2)CC1)c1ccccn1 (stereo unspecified),0,18µM,?,18µM,?,14µM
COc1ccc(OC)c(-c2ccnc(-n3ncc(C(=O)N(C)CCc4ccccn4)c3C)n2)c1,-,-,-,-,0,-
COc1cc(Cl)c(NC2=CC(=O)C(=O)c3ccccc32)c(OC)c1,3.55µM,8.2µM,?,9.2µM,25.1µM,5.01µM
C1CCCCCC(NCCN2CCNCC2)CCCCC1,0,18.4µM,?,20.6µM,?,?
CCC1CN(Cc2c(C)nc3sccn23)Cc2cc(OC)ccc2O1 (stereo unspecified),-,-,-,-,0,-
CCc1cc(SC#N)cc(C)c1NC(=O)CCl,0,?,?,?,?,7.1µM
SMILES,HepG2 viability,HT1080 IDH1KD tx,ATXN2 expr inh,HT1080NT lethal,ATXN viability,TGFb SMAD3 inh
CC1=NNC(=O)/C1=C\c1cn(-c2ccccc2)nc1-c1ccccc1,10µM,13µM,?,16.4µM,26.7µM,8.91µM
Cn1c(=O)c2c(c3ccccc31)OC(=O)CC2c1ccc(C(F)(F)F)cc1 (stereo unspecified),0,-,0,-,0,0
COc1cc(OC)c(OC)cc1/C=c1\[nH]c(=O)/c(=C/c2cc(OC)c(OC)cc2OC)[nH]c1=O,0,-,-,-,-,?
COc1ccc(/C=N/Nc2cc(C)nc(-n3nc(C)cc3C)n2)c(OC)c1,0,9.2µM,15.8µM,?,?,?
Cc1cccc(NC(=O)C2CCCN(S(=O)(=O)c3ccc4c(c3)oc(=O)n4C)C2)c1C (stereo unspecified),0,-,0,-,0,0
COC(=O)[C@@]12C[C@@H](CC(=O)NCc3cccc(C(F)(F)F)c3)C(=O)N(Cc3ccc4c(c3)OCO4)C1=CCC(C)(C)C2,-,21µM,-,13µM,-,-
CCc1nnc(N/N=C/c2ccc(N3CCC(C)CC3)c([N+](=O)[O-])c2)n1N,11µM,33µM,0,?,0,10µM
O=C(Nc1cc(Sc2ccccn2)cc([N+](=O)[O-])c1)c1cccc(Cl)c1,0,?,?,?,?,11µM
CCN(CC)C(=O)c1cnn(-c2ccc(F)cc2)c1-n1cccc1,0,-,0,-,0,0
COCC(=O)Nc1ccc(Br)c(C)c1,0,0,0,0,0,0
COc1cc(=O)n2c(c1C(=O)N(C)Cc1cscn1)CCN(C(=O)c1cccc(C)c1C)CC2,-,-,-,-,0,-
N#Cc1ccc2[nH]cc(C3c4cc(F)ccc4C=C(c4ccsc4)N3c3ccc(C#CCCO)cc3)c2c1 (stereo unspecified),-,15µM,0,?,?,-
CCCCCc1ccc(OCCCC[n+]2cccc(C)c2)c(CCCCC)c1,0,4.11µM,10µM,4.11µM,?,?
CC(C)NC(=O)[C@@H]1C[C@@H](Sc2nc3ccccc3[nH]2)CN1C1Cc2ccccc2C1,-,-,-,-,0,-
CC(=O)Nc1ccc(C(=O)N/N=C/c2ccccc2OCc2ccccc2)cc1,0,21µM,0[11.3 µM],16µM,?,0
CC1=C(C(=O)Nc2cc3cn[nH]c3cc2F)C(c2ccc(C(F)(F)F)cc2)CC(=O)N1 (stereo unspecified),-,-,0,-,-,-
C/C(=N\Nc1ccccn1)c1ccc(N2CCOCC2)cc1,0,0,0,0,0,0
COC(=O)C1=CN(c2ccc(Oc3ccccc3)cc2)C(N)=C(C#N)C1c1cccc(F)c1 (stereo unspecified),-,0,-,0,-,-
Cn1c(=O)oc2cc(S(=O)(=O)NC3CCCc4ccccc43)ccc21 (stereo unspecified),0,0,0,0,0,0
COc1ccc(C2CC(=O)c3cc(-c4nc(-c5cccc(Cl)c5)cs4)c(=O)[nH]c3C2)cc1OC (stereo unspecified),0,-,0,-,0,0
Cc1ccc(C(C)C)c(OCc2ccc(C(=O)N/N=C/c3ccc(O)c(O)c3)cc2)c1,0,?,?,0,0,?
COc1cccc(/C=N/Nc2nccnc2Cl)c1O,11µM,?,5.6µM,?,?,0
Cc1ccc2nsnc2c1NC(=O)Cc1ccc(Cl)cc1,0,0,0,0,0,0
